Data reported in PubChem BioAssay (NCI).
About 79,000 compounds went through this panel and 15% of them were active in at least one assay; those are over-represented in the sample as a whole. A number with no mark means an inactive call. Activity calls are given as the source filed them. No stated cut-off is given here; in the data, active means growth inhibition above about 70%; inactive means the rest.

Experiments:
[1] = NCI Yeast Anticancer Drug Screen. Data for the rad50 strain (AID 155);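 further: 0% = growth of vehicle-only cultures of the same strain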; conditions: S. cerevisiae rad50 strain growth inhibition; at 50.0 µM; stronger effect = higher value
Summary of the method: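 DNA repair mutant yeast, compound exposure, growth read-out; inhibition is taken relative to vehicle.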

[2] = NCI Yeast Anticancer Drug Screen. Data for the mec2-1 strain (AID 157); conditions: S. cerevisiae mec2-1 strain, at 50.0 µM, stronger effect = higher value
Summary of the method: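 Each compound was tested on mec2-1 yeast, a strain altered in DNA damage repair or cell cycle control. Growth inhibition is reported relative to vehicle.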

[3] = NCI Yeast Anticancer Drug Screen. Data for the sgs1 mgt1 strain (AID 161);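 further: 0% = growth of cultures given vehicle only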; conditions: S. cerevisiae sgs1 mgt1 strain, at 50.0 µM, stronger effect = higher value
Summary of the method: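 Mutant yeast exposed to compound; growth scored against vehicle-only wells.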

[4] = NCI Yeast Anticancer Drug Screen. Data for the cln2 rad14 strain (AID 165);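 further: 0% = growth equal to vehicle treated cultures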; conditions: S. cerevisiae cln2 rad14 strain, at 50.0 µM, stronger effect = higher value
Summary of the method: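 Test compounds were added to cln2 rad14 yeast cultures; inhibition of growth was then determined by comparison with vehicle treatment.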

[5] = NCI Yeast Anticancer Drug Screen. Data for the bub3 strain (AID 167); conditions: S. cerevisiae bub3 mutant strain, at 50.0 µM, stronger effect = higher value
Summary of the method: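 In this screen, a yeast mutant lacking normal mitotic checkpoint function is challenged with compound. Relative growth versus vehicle gives the inhibition value.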

[6] = NCI Yeast Anticancer Drug Screen. Data for the mlh1 rad18 strain (AID 175); conditions: S. cerevisiae mlh1 rad18 strain growth inhibition; at 50.0 µM; stronger effect = higher value
Summary of the method: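 Inhibition values reflect reduced growth of mutant yeast versus vehicle-treated controls following compound exposure; the mutations affect DNA damage repair.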

Structure (SMILES) | growth inhibition [1] | growth inhibition [2] | growth inhibition [3] | growth inhibition [4] | growth inhibition [5] | growth inhibition [6]
CC(=O)OC1CCC2(C)C(CCC3C2CCC2(C)C(c4cccc(=O)o4)CCC32)C1 (stereo not drawn) | 22.5% | 8.9% | 11.4% | 14.8% | 0.35% | 2.3%
CCN(CC)CCOC(=O)c1ccc(N=Nc2cc(C(=O)O)ccc2O)cc1 | 14.8% | -6.3% | 4.1% | -6.55% | -0.8% | -12.5%
COc1ccc(/C(Cl)=C(\C=N/O)c2ccc(OC)c(OC)c2)cc1OC | -8.45% | 11.9% | -0.7% | 2.05% | 8.15% | -7.45%
CC(C)CC(CN(C)C)C(=O)/C=C/c1ccccc1 (stereo not drawn) | 18.2% | -2.25% | 19.4% | -6.95% | 11.8% | 22.1%
Cn1c(=O)c(-c2ccccc2)cc2ccccc21 | -9.9% | -12.9% | -3.85% | -1.95% | -1.15% | -16.6%
CCCCCC(=O)OC[n+]1ccc2c(C)c3[nH]c4ccc(OC)cc4c3c(C)c2c1 | 87.8% (active) | 91.8% (active) | 90.2% (active) | 89.3% (active) | 87.1% (active) | 91.5% (active)
C=CCSC(=S)Nc1nc2ccc(C)cc2s1 | -19.9% | 4.75% | 0.25% | 0.2% | -2.05% | 2.1%
CC(=O)NC1C(O)CC(OCCCSCCN)(C(=O)O)OC1C(O)C(O)CO (stereo not drawn) | -6.25% | -22.6% | -23.1% | 11.3% | -16.8% | -26.5%
CN(C)CCC(OC(=O)c1ccccc1Cl)c1ccccc1 (stereo not drawn) | -6.9% | 10.1% | 13.7% | 17.2% | 8.75% | 13.1%
COC1=CC(=O)c2ccc3ccccc3c2C1=O | 86.7% (active) | 90.4% (active) | 89.4% (active) | 88.8% (active) | 88.8% (active) | 86.5% (active)
COc1ccc(N2C(=O)C3c4[nH]c5ccccc5c4C4CCCCC4C3C2=O)cc1 (stereo not drawn) | -3.4% | 5.1% | -7.15% | 9.95% | -1.05% | -6.05%
CC1(C)C(=O)/C=C\C(=O)C(C)(C)C(=O)/C=C\C(=O)C(C)(C)C(=O)/C=C\C(=O)C(C)(C)C(=O)/C=C\C1=O | 12.1% | 0.25% | -9.05% | 10.5% | -13.2% | 12.7%
CC(C)=CC(=O)n1nc2c(c1CC(C)C)C(=O)C(Nc1ccccc1)=CC2=O | 35.1% | 3.25% | 21% | 24.8% | 1.3% | 27.4%
O=COCc1ccc2c(c1)OCO2 | 35.3% | 36.9% | 22.9% | 15.2% | 10.1% | 27.8%
NCCCNCCCCNC(=O)C(O)NC(=O)CC(O)CCCCN=C(N)N (stereo not drawn) | -1.45% | -0.6% | -22.7% | 16.8% | -2.85% | -24.1%
CNC(=O)c1ccc(/C=C/c2c[nH]c3ccccc23)[n+](C)c1 | -24.9% | -7.9% | -9.05% | -11.2% | -2.65% | -13.3%
COc1ccc(Cl)cc1NC(C)=O | 5.1% | 8.1% | 5.2% | 7.25% | 3.7% | -7.65%
O=C(Nc1ccc2c(c1)OCO2)O/N=C\c1ccccn1 | 9.15% | 26.8% | 17.7% | 57.4% | 9.4% | 42.1%
CCC(C(O)C(C)C)[N+](=O)[O-] (stereo not drawn) | 14.2% | 1.45% | 6.35% | -6.5% | 0.05% | 3.3%

Structure (SMILES) | growth inhibition [1] | growth inhibition [2] | growth inhibition [3] | growth inhibition [4] | growth inhibition [5] | growth inhibition [6]
COC1OCC(NC(C)=O)C(OC(C)=O)C1OC(C)=O (stereo not drawn) | 12.4% | -13.1% | -4.1% | 2.35% | -1.3% | -8%
C[N+](C)(C)CCCc1ccc2oc3ccccc3c2c1 | 21.8% | 8.65% | 7.35% | 6.15% | 0.7% | 7.95%
C1CC[N+]2(CC1)CCCCC2 | 0.1% | 9.4% | -0.55% | 14.2% | 23.1% | -0.45%
C=CCC(OC(C)=O)c1cccc(OC)c1OC (stereo not drawn) | 3.7% | 7.2% | -9.45% | -48.7% | -3.25% | -5.3%
CCCCC(C(=O)OCC)[N+](=O)[O-] (stereo not drawn) | -24.2% | -25.2% | 2.5% | 5.5% | 2.35% | 16.4%
CCOC(=O)c1ccc(-n2nc(C)cc(Cl)c2=O)cc1 | 1.3% | -11.2% | 10.8% | -43% | 20.4% | -4.8%
CC1CC(C)(C)OC(C2CC=CCC2)O1 (stereo not drawn) | -12.7% | -19.6% | -13.8% | -1.95% | 2.35% | 2.7%
NC(=S)N/N=C/c1ccc(F)cn1 | 22.9% | 58.4% | -1.5% | -63.9% | -5.4% | 11.9%
CN1C(=O)N(c2ccccc2)C2(CCN(CC3COc4ccccc4O3)CC2)C1=O (stereo not drawn) | 4.05% | -4.45% | 21.6% | 4.7% | -6.9% | 8.75%
COC(=O)C1=C(C)N(NC(N)=O)C2(N)N(NC(N)=O)C(C)=C(C(=O)OC)C12C#N (stereo not drawn) | -23.5% | -11.6% | -44.6% | 5.8% | 2.55% | -16.4%
C=CC1(C(=O)O)CCC(C(C)(C)C)CC1 (stereo not drawn) | 42.9% | 42% | 31.6% | 36.1% | 21.6% | 13.3%
O=C(Nc1ccc2ccccc2c1)c1ccc(Cl)cc1 | 4.65% | -9.65% | -15.1% | 7.05% | 31.4% | 1.4%
O=C(O)C1=C(C(=O)Nc2ccc(NC(=O)C3=C(C(=O)O)C4C=CC3C4)cc2)C2C=CC1C2 | -0.75% | -0.35% | -6.3% | -28.4% | 0.25% | 9.95%
Cc1cc(C)c2c(c1)Nc1ccccc1P2c1ccccc1 (stereo not drawn) | 11.2% | 14.2% | 48.2% | 31.1% | 44.6% | 53.6%
Cc1ccc([N+](=O)[O-])cc1NC(=O)NCCCl | -11.1% | 4.55% | 5.5% | -1% | -11.1% | -9.05%
CC#CCC1CCC(OCC)=CC1=O (stereo not drawn) | 10.4% | 9.25% | 12.2% | -20% | 5.9% | 17.1%
COC(=O)C(Cc1ccc2c(c1)OCO2)(NC(=O)c1ccccc1)P(=O)(OC)OC (stereo not drawn) | -30.5% | 1.05% | -8.6% | 16.8% | -25.1% | -32.5%
C/C(=N\NC(N)=O)C1CCCc2ccccc21 (stereo not drawn) | 2.45% | -15.3% | -9.8% | -6.55% | -10.3% | 10.2%
CCC(=O)c1c(O)cc(O)cc1O | -13.8% | -15.6% | 13.7% | -22.6% | 2.5% | -25%
